Source: PubChem BioAssay
The source made the active and inactive calls. The rule behind the calls is not given here.

Assay: inhibition of Brca1/Bard1 split-luciferase complementation, confirmation, counter-screen for Mdm2/MdmX interaction inhibitor project, luminescence, single concentration (AID 504668)
Conditions: Brca1/Bard1 bimolecular luciferase complementation counterscreen, at 8 µM, hits give high values
In the case of `NC(N)=N/N=C/c1ccc(OCc2ccccc2Cl)cc1`, the inhibition is reported as 32.5% (active).
In the case of `Cc1nnc(-c2ccccc2)c(=O)n1/N=C/c1c(O)ccc2ccccc12`, the inhibition is reported as 30.7% (active).
In the case of `Cc1c(Cl)cccc1N/C(SCC(=O)N1CCCCCC1)=C(/C#N)c1nc2ccccc2s1`, the inhibition is reported as 36% (active).
For `CN(C(=O)c1ccc(S(=O)(=O)c2cccc(Cl)c2)c([N+](=O)[O-])c1)C1CCCCC1`, the inhibition was 28.9% (active).
With `CCOC(=O)c1cnc(-n2nc(C)cc2C)nc1NC1CCCCC1` the inhibition was 30.1% (active).
In the case of `O=C(C[C@H]1C[C@H](C(=O)N2CCCCC2)[C@@]2(CCc3ccccc3)c3[nH]c4ccc(Cl)cc4c3CCN2C1=O)NCc1cccc(C(F)(F)F)c1`, the inhibition is reported as 34% (active).
In the case of `CC(NC(=O)/C(C#N)=C/c1ccc(Cl)c([N+](=O)[O-])c1)c1ccccc1` (stereo not given), the inhibition is reported as 29% (active).
With `CC(=O)NC(c1cc(Cl)c2cccnc2c1O)C1CC1` (stereo not given) the inhibition was 33.4% (active).
In the case of `Oc1c(C(c2ccc(Cl)cc2)N2CCCC2)cc(Cl)c2cccnc12` (stereo not given), the inhibition is reported as 32.9% (active).
In the case of `Cc1nc2ccccn2c1C(=O)/C=C/c1cccc([N+](=O)[O-])c1`, the inhibition is reported as 27.6% (active).
With `COc1ccc(-c2csc(NC(=S)NC(=O)c3ccco3)n2)cc1Br` the inhibition was 23.1% (active).
In the case of `Cc1cc(C(=O)CSc2nnc3ccccn23)c(C)n1-c1ccccc1`, the inhibition is reported as 29.6% (active).
In the case of `C[C@@]12C(=O)Nc3cc(Cl)ccc3C(=O)N1[C@H]1c3cc(Br)ccc3OC[C@@H]1[C@@H]2c1ccccc1`, the inhibition is reported as 30.8% (active).
With `CCN(CC)c1ccc(/C=N/NC(=O)CCC(=O)NCc2ccccc2)c(O)c1` the inhibition was 33.7% (active).
In the case of `O=Cc1[nH]c2ccccc2c1N(C(=O)CCl)c1ccc([N+](=O)[O-])cc1`, the inhibition is reported as 25.5% (active).
In the case of `Cc1cccc(Cn2nc(C(C)(C)C)cc2C(=O)Nc2ccc(F)cc2)c1`, the inhibition is reported as 31.2% (active).
For `COc1ccc(C(=O)C/C(=C\C(=O)c2ccc(C)cc2)c2ccccc2)cc1`, the inhibition was 24.3% (active).
For `CN(Cc1cnc2nc(N)nc(N)c2n1)c1ccc(C(=O)N[C@@H](CCC(=O)O)C(=O)O)cc1`, the inhibition was 29.8% (active).
In the case of `CN1CCN(C(c2ccc(C(F)(F)F)cc2)c2cc(Cl)c3cccnc3c2O)CC1` (stereo not given), the inhibition is reported as 24.6% (active).
For `Cn1ccc2cc(-c3ccc4ncnc(NCc5cccs5)c4c3)ccc21`, the inhibition was 25% (active).
With `CC(C)(C)c1cc(NCCCn2ccnc2)n2ncc(-c3ccc(Cl)cc3)c2n1` the inhibition was 34.9% (active).
In the case of `N#CC(c1ccc(Cl)cc1)c1ccc2c(C(F)(F)F)cc(C(F)(F)F)nc2n1` (stereo not given), the inhibition is reported as 24% (active).
With `C/C(N=Nc1nc2ccccc2s1)=N\Nc1ccccc1O` the inhibition was 26.2% (active).
In the case of `CCOC(=O)c1nc(NNC(=O)c2ccc([N+](=O)[O-])cc2)sc1C`, the inhibition is reported as 27.4% (active).
In the case of `Cc1ccc(Cc2c(C)c(C#N)c3[nH]c4ccccc4n3c2=O)cc1`, the inhibition is reported as 35.8% (active).
For `O=C(CCl)c1ccc2c(c1)CCN2C(=O)C1CC1`, the inhibition was 27% (active).
For `CC[C@]1(C(=O)OC)[C@H]2C(=O)N(Cc3ccccc3)C(=O)[C@H]2[C@H]2CN=C(SCc3ccccc3)N21`, the inhibition was 35.8% (active).
For `COc1ccc(N=Nc2ccc(O)c3ncccc23)cc1`, the inhibition was 31.7% (active).
In the case of `Oc1ccc(N=Nc2ccccc2C(F)(F)F)c2cccnc12`, the inhibition is reported as 23.3% (active).
For `COc1cccc(/C=N/NC(=O)CNC(=O)C(c2ccccc2)c2ccccc2)c1O`, the inhibition was 28.6% (active).
With `CCOC(=O)c1c(CN(C)C)n(C)c2c(O)c(N=NC(N)=O)c3ccc(Br)cc3c12` the inhibition was 27.9% (active).
In the case of `CCN1/C(=C/C=C/c2oc3ccc4ccccc4c3[n+]2CC)Oc2ccc3ccccc3c21`, the inhibition is reported as 28.6% (active).
In the case of `Cc1cc(C(=O)CCl)c(C)n1CCc1ccc(F)cc1`, the inhibition is reported as 34.4% (active).
In the case of `N#Cc1c(-c2ccccc2)c(-c2ccccc2)nn(CC(=O)NNC(=O)Nc2ccc(Cl)c(Cl)c2)c1=O`, the inhibition is reported as 35.9% (active).
With `CCOc1ccccc1CNC(=O)C1CCCN(c2nnc(C)c3c(C)n(-c4ccccc4)nc23)C1` (stereo not given) the inhibition was 33.6% (active).
For `CCOc1ccccc1CNC(=O)c1cc2oc3ccccc3c2n1CC`, the inhibition was 25.6% (active).
For `CCC(NC(=O)Nc1nnc(C(F)(F)F)s1)(C(F)(F)F)C(F)(F)F`, the inhibition was 26.3% (active).
With `O=C1N(c2ccccc2)C[C@@H]2C[C@@H](c3cc4ccccc4o3)N3CCC[C@@]123` the inhibition was 35.1% (active).
For `Oc1ccc(COCc2ccccc2)c2cccnc12`, the inhibition was 28.7% (active).
For `Cc1oc(-c2ccccc2Cl)nc1CSCC(=O)N1CCCC1`, the inhibition was 25.7% (active).
